Screening results (PubChem BioAssay)
Sampled rows, rich in hits. Any-hit rate of the full collection: about 4.2%.
Sfp PPTase inh – Sfp phosphopantetheinyl transferase inhibition; Q9F4F7; AID 1490; hit rate 3.5% among 310,000; Potency, µM, for the others: largest response in the series, negative = inhibition, actives largely listed as inhibitors; Biochemical Sfp PPTase activity, qHTS;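 further: the enzyme is Sfp with the accession as filed and its product quenches rhodamine fluorescence; potency means the concentration at half of the fitted maximal effect; 0% = enzyme reaction without inhibitor and -100% = no enzyme wells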
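Fluorescence-quenching assay: 15 nM Sfp-PPTase preincubated 15 min at room temperature with compound, then 5 uM rhodamine-CoA and 12.5 uM BHQ-2-labelled YbbR peptide added. Fluorescence (ex 525/em 598 nm) read at start and after 30 min; difference gives rate.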
ClpP mod – qHTS Assay for Activators of ClpP | ATP-dependent Clp protease proteolytic subunit (Bacillus subtilis (strain 168)), P80244 | purified B. subtilis ClpP, FRET peptide cleavage, 20 min | Potency, µM (highest dose often 57.5 µM), for the others: at the top dose activity change, negative = active | hit rate 1.9% among 340,000 | AID 651965, 2013; active means well fitted falling curve with a large enough effect; inconclusive means small, poorly fitted or top-dose-only effect; inactive means no such curve, though single readings can be large or run the other way; further: potency means the concentration at half of the fitted maximal effect; the source files actives as falling curves though it sought activators and does not explain the sign; nearly all actives have a fitted effect of over 65% in size
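Purified B. subtilis ClpP, 10 microg/mL final in Tris/HCl pH8 with KCl, BSA, glycerol and Tween-20, cleaved an Abz/nitrotyrosine-quenched decapeptide. Fluorescence (ex 320, em 430) was read at 0 and 20 min at room temperature. Delta was normalized to 5.8 microM ADEP and DMSO/no-enzyme controls.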
uPA generation – inhibitors of cell surface uPA generation; cell surface uPA generation assay, qHTS; Potency, µM (titrated, usually from 38.3 µM), for inactives: at the highest dose activity change, negative = inhibition, usual class: inhibitors; hit rate 0.31% among 330,000; AID 540303; active means well fitted inhibition curve with a large enough effect; inconclusive means small, poorly fitted or top-dose-only effect; inactive means no such curve, though single readings can be large or run the other way; tested in mouse RAW 264.7 cells; further: potency means the concentration at half of the fitted maximal effect; on the % scale 0 is the no-effect control and ±100 the full control effect; nearly all actives have a fitted effect of over 55% in size
TCR activator – T cell receptor activation. primary human leukocytes, anti-CD3, IL-2 HTRF, 48 h. Potency, µM (highest dose often 9.22 µM), without a hit: top-dose activation of IL-2 secretion, actives largely listed as activators. 330,000 tested, under 10 active; further: % of control where 0% means no effect
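48 hr co-incubation of compounds, a-CD3 beads and primary human leukocytes; IL-2 quantified homogeneously by HTRF with anti-IL-2 K and d2 conjugates.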
* = called active by the depositor; ? = inconclusive; · = not tested or not shown; [ ] = dose if it differs, or a comment. Unless noted, the call rests on the fitted dose curve; in most records, active means well fitted curve in the direction sought with a large enough effect; inconclusive means small, poorly fitted or top-dose-only effect, or another doubt; inactive means no such curve, though single readings can be large; an effect the other way counts as inactive or inconclusive.

SMILES	Sfp PPTase inh	ClpP mod	uPA generation	TCR activator
CC(C)C[C@H]1COc2cc(Br)ccc2S(=O)(=O)N1	·	2%	·	·
CCOC(=O)N1CCN(CCC(=O)c2ccc(Br)cc2)CC1	50µM*	-1%	-11%	1%
Cc1ccc(-c2cn3ccc(C)cc3n2)cc1	·	0%	·	·
C(=N\Nc1nc(-c2ccccc2)cs1)/c1cccs1	8.9µM*	0%	3%	-3%
Cc1ccc(C(=O)C(NC(=O)c2ccco2)Nc2sc3c(c2C(N)=O)CCCC3)cc1 (configuration not stated)	79µM*	·	·	3%[46.1 µM]
O=C(C[n+]1ccccc1Br)c1ccc(I)cc1	·	-1%	·	·
COc1ccc(C(C)(NC(C)=O)c2nc(-c3cccc(NC(C)=O)c3)cs2)cc1 (configuration not stated)	·	0%	·	·
Nc1ccccc1C(=O)/C=C/c1ccccc1	-5%	·	·	·
CC(=O)Nc1cc2nn(-c3ccccc3)nc2cc1Cl	-3%	20µM*	-7%	-8%
Cc1ccc(-c2cn3cccnc3n2)cc1NC(=O)Cc1ccccc1	·	5%	·	·
Cc1ccnn1CC(=O)N/N=C/c1cccs1	24%	-1%	-4%	-11%[46.1 µM]
COc1ccc(COC(=O)N/N=C2/C[C@@H](O)[C@@H](O)[C@@H]3[C@@H]4C(=O)N(C5CCCCC5)C(=O)[C@H]4CC[C@@H]23)cc1	-19%	·	·	·
O=C(CN1C(=O)c2cccc3cccc(c23)C1=O)N1CCCCCC1	-11%	28µM*	·	12%
Cc1ccc(/C=N/NC(=O)C(C)Oc2cccc3ccccc23)o1 (configuration not stated)	56µM*	0%	12%	-3%
O=C(CSc1nnc(-c2ccco2)o1)c1ccccc1	56µM*	0%	0%	-2%
O=C(CSc1nc2ccccc2n1CCc1ccccc1)c1ccc(O)c(O)c1	50µM*	-10%	-12%	0%
COc1ccc(C(=O)C2CCCN(Cc3ccc4nonc4c3)C2)c(OC)c1 (configuration not stated)	-13%	0%	0%	6%
COc1ccc(C(=O)N2C(=S)NC(=O)/C2=C\c2ccc(C)cc2)cc1	50µM*	-4%	2%	-3%[46.1 µM]
CC(C)CN1CCN(Cc2cccn2-c2ccccn2)CC1CCO (configuration not stated)	-13%	-4%	2%	3%
N#Cc1ccc(CN2CCC3(CC2)CCN(C(=O)c2ccco2)CC3)cc1	31%	·	·	·
COCCNC(=O)c1ccc(-c2nc(CS(=O)(=O)c3ccccc3)c(C)o2)cc1	·	4%	·	·
CCOC(=O)c1c(NC(=O)c2cccc(N3C(=O)CCC3=O)c2)sc(C)c1C	-23%	-9%	·	4%
CC(C)(C)c1cc[n+](/C(C(=S)Nc2ccccc2F)=C(/[O-])c2ccc3c(c2)OCCO3)cc1	20µM*	·	-4%	0%
Brc1ccccc1OCCNCc1ccccc1	-25%	·	0%	-2%
Cc1ccsc1CN(C(=O)c1oc2cc(Br)ccc2c1C)C1CCS(=O)(=O)C1 (configuration not stated)	·	-1%	·	·
SMILES	Sfp PPTase inh	ClpP mod	uPA generation	TCR activator
C=CCSc1nc(C)cc(/C=C\c2ccccc2)c1C#N	17%	28µM*	·	-2%
Cc1cc(C)n(CC(O)Cn2c(C)c(C)c3ccccc32)n1 (configuration not stated)	-26%	32µM*	-5%	1%
Nc1ccc(NC(=O)c2cc(Cl)ccc2O)c(Cl)c1	·	-4%	·	·
CCC(CC)NC(=O)c1ccc(NS(=O)(=O)c2ccc3[nH]c(=O)[nH]c3c2)cc1	?	1%	-4%	-2%
O=C(CCn1c(=O)c2sccc2n(Cc2cc(=O)n3ccccc3n2)c1=O)NCc1ccco1	-1%	28µM*	·	-1%
CC1(C)CC(=O)C2=C(C1)Nc1cc3c(cc1C2c1ccc(F)cc1)OCO3 (configuration not stated)	-21%	32µM*	-3%	-2%
O=C(O)C1CSC2(CCN(Cc3ccccc3)CC2)N1 (configuration not stated)	50µM*	-2%	·	-11%
O=C(CSc1nc(Cc2ccccc2)nc2ccccc12)c1ccc2c(c1)OCCO2	-14%	-9%	-4%	-41%
CC(C)(C)c1ccc(-c2nnc3sc(-c4ccccn4)nn23)cc1	45µM*	3%	-4%	0%
CCCCCn1c(=O)[nH]c2cc(C(=O)NCCN3CCOCC3)ccc2c1=O	·	28µM*	0%	2%
C/C(=N\Nc1nnc(-c2ccccc2)c(-c2ccccc2)n1)c1cccc([N+](=O)[O-])c1	50µM*	-1%	·	6%
COc1ccc(NC(=S)NNC(=O)COc2ccc(Cl)cc2Cl)cc1	-10%	-22%	1%	13%[46.1 µM]
CNC(=S)N(CCc1cccc(C)c1)Cc1cc2cc(OC)c(OC)cc2[nH]c1=O	?	?	2%	3%
Cc1ccc2nc(SCc3nc(-c4ccc(Cl)cc4)no3)[nH]c2c1	·	2%	·	·
Cc1c(C(=O)N2CCN(c3ncccn3)CC2)sc2nc3n(c(=O)c12)CCCC3	0%	28µM*	-1%	1%
Cc1cccc(-n2ncc3c(N4CCCc5ccccc54)ncnc32)c1	-6%	32µM*	·	-2%
CC(C)Oc1ccccc1C1C=C(C(=O)O)Nc2ncnn21 (configuration not stated)	·	-10%	·	·
Cc1c(C(=O)O)c(C(=O)O)nc2ccc(N3CCOCC3)cc12	40µM*	·	·	·
COC(=O)C1CCN(C(=O)COC(=O)c2n[nH]c3ccccc23)CC1	12%	32µM*	·	-5%
O=C(N/N=C\c1ccccc1O)c1ccccc1O	-3%	·	·	·
Cc1ccc(C(=O)NC2CCCCCCC2)cc1S(=O)(=O)N1CCOCC1	·	1%	-11%	-1%
COc1ccc(-c2cc3ccccc3n2CC(O)Cn2nc(C)cc2C)cc1 (configuration not stated)	-6%	22µM*	0%	1%
O=C(N/N=C/C=C/c1ccccc1)c1cccs1	-6%	1%	11%	1%
CCC(=O)Nc1ccccc1C(=O)OCC(=O)Nc1ccc(S(N)(=O)=O)cc1	14%	-29%	·	-1%
N#CC1=C(N)SC(N)=C(C#N)C1C1C=CCCC1 (configuration not stated)	40µM*	1%	1%	-10%[46.1 µM]
COc1ccc(C(C)(C)C)cc1NC(=O)CNc1cccc2ccccc12	33%	11µM*	-1%	-2%[46.1 µM]
COC(=O)c1sc2nc(N3CCCCC3)c3c(c2c1N)CCCC3	-13%	10µM*	11%	7%
CN(C)c1ccc(N/C=C/C(=O)c2ccccc2)cc1	20µM*	-1%	·	2%
CCOc1ccc(OCCC(=O)N(CCOC)c2c(N)n(Cc3ccccc3)c(=O)[nH]c2=O)cc1	·	-2%	-4%	11%
CCc1cnc2c(c1SCc1c(F)cccc1Cl)c(=O)n(C)c(=O)n2C	·	-6%	·	·
